# Test results taken from PubChem BioAssay (EPA / NIEHS).
# Where “and” joins values, the source holds several entries; their conditions need not be identical. Identical values can stand only once. Results filed as inconclusive are left out. Calls of active or inactive are those of the source. The calls were made as follows, unless noted: active = hit-call score of the fitted dose curve at least 0.9, where 1 is the maximum; inactive = score below 0.9.
# Experiments:
# [1] = molecular target: Glucocorticoid receptor (Homo sapiens) (UniProt P04150); assay: ATG_GR_TRANS: Attagene TRANS-FACTORIAL HepG2 Assay for human Glucocorticoid Receptor (GR) (AID 2282978; active = hit-call score of the fitted dose curve at least 0.9, where 1 is the maximum;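 also: activators score as hits since higher reporter transcript over DMSO is fitted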); settings: HepG2 Attagene TRANS GR reporter, mRNA transcription
# How it was run: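 In this trans-factorial format, exogenous NR-GAL4 chimeric proteins in transfected HepG2 cells regulate GAL4-UAS reporter transcription. After 24 h treatment, reporter mRNA induction relative to DMSO is read by RT-PCR and capillary electrophoresis.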
# [2] = molecular target: Oxysterols receptor LXR-beta (Homo sapiens) (UniProt P55055); assay: ATG_LXRb_TRANS: Attagene TRANS-FACTORIAL HepG2 Assay for human Liver X Receptor beta (LXRb) (AID 2282981; active = hit-call score of the fitted dose curve at least 0.9, where 1 is the maximum); settings: HepG2 Attagene TRANS GAL4-LXRb reporter, mRNA
# How it was run: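 After 24 h of chemical treatment, transfected HepG2 cells yield total RNA; reporter cDNA is PCR-amplified, FAM-labelled, HpaI-cut and run on capillary electrophoresis. Signal reflects chimeric LXRb-Gal4 activity on GAL4-UAS reporters.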
# [3] = ATG_M_06_TRANS: Attagene TRANS-FACTORIAL HepG2 Assay for M06 Transcription Factor (Internal Marker) (AID 2282983; active = hit-call score of the fitted dose curve at least 0.9, where 1 is the maximum;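 also: reporter transcript level by RT-PCR then capillary electrophoresis fluorescence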); settings: HepG2 Attagene TRANS M06 internal marker reporter
# How it was run: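 In this multiplexed HepG2 system, compounds are incubated 24 h with cells carrying GAL4-UAS reporter units. Reporter RNA is amplified and resolved by capillary electrophoresis, and induction is scored against DMSO.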
# [4] = ATG_M_32_TRANS: Attagene TRANS-FACTORIAL HepG2 Assay for M32 Transcription Factor (Internal Marker) (AID 2282984; active = hit-call score of the fitted dose curve at least 0.9, where 1 is the maximum;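 also: transcript level of a background control reporter unit measured by RT-PCR and capillary electrophoresis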); settings: HepG2 Attagene TRANS M32 internal marker reporter
# How it was run: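 Cell-based TRANS-format assay in HepG2: exogenous chimeric GAL4 reporter units transiently expressed, compounds applied 24 h. Reporter mRNA detected by RT-PCR plus capillary electrophoresis; this readout is an internal background marker.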
# [5] = molecular target: Nuclear receptor subfamily 4 group A member 2 (Homo sapiens) (UniProt P43354); assay: ATG_NURR1_TRANS: Attagene TRANS-FACTORIAL HepG2 Assay for human Nuclear Receptor Related Protein 1 (NURR1) (AID 2282985; active = hit-call score of the fitted dose curve at least 0.9, where 1 is the maximum); settings: HepG2 Attagene TRANS reporter, mRNA readout
# How it was run: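 Measures transcriptional activation by an exogenous NR-Gal4 chimera in transfected HepG2 liver cells. After 24 h, reporter RNA is reverse-transcribed, amplified and resolved by capillary electrophoresis; DMSO defines baseline.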
# [6] = molecular target: Transcriptional activator Myb (Homo sapiens) (UniProt P10242); assay: ATG_Myb_CIS: Attagene CIS-FACTORIAL HepG2 Assay for human Myeloblastosis (Myb) Proto-Oncogene Transcription Factor (AID 2282986); settings: HepG2 Attagene CIS-FACTORIAL Myb reporter transcription; actives raise or lower the signal
# How it was run: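 Steps: transfect HepG2 with cis-regulated reporter units; dose with chemical for 24 h; isolate RNA, reverse-transcribe, PCR-amplify and FAM-label reporter sequences; digest with HpaI; resolve by capillary electrophoresis. Activity fitted in both directions relative to DMSO.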
# [7] = molecular target: Nuclear respiratory factor 1 (Homo sapiens) (UniProt Q16656); assay: ATG_NRF1_CIS: Attagene CIS-FACTORIAL HepG2 Assay for human Nuclear Respiratory Factor 1 (NRF1) Orphan Gene (AID 2282987); settings: HepG2 NRF1 cis-element reporter, Attagene multiplex; actives raise or lower the signal
# How it was run: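 Fluorescence intensity of labelled reporter cDNA fragments, resolved by capillary electrophoresis, served as readout for NRF1 cis-element activity. Transiently transfected HepG2 cells were dosed for 24 hours; activity in either direction was fitted against DMSO negative control.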
# [8] = ATG_NFI_CIS: Attagene CIS-FACTORIAL HepG2 Assay for human Nuclear Factor I (NFI) (AID 2282989); settings: HepG2 cis-regulatory reporter, NFI response element transcription; actives raise or lower the signal
# How it was run: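 HepG2 cells transiently transfected with cis-element-driven multiplexed reporter transcription units, dosed for 24 h. Reporter mRNA quantified by RT-PCR, fluorescent labelling, HpaI digestion and capillary electrophoresis; bidirectional fit versus DMSO baseline.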
# [9] = molecular target: Myc proto-oncogene protein (Homo sapiens) (UniProt P01106); assay: ATG_Myc_CIS: Attagene CIS-FACTORIAL HepG2 Assay for human Myelocytomatosis (Myc) Proto-Oncogene Transcription Factor (AID 2282990); settings: HepG2, Attagene cis-reporter transcription factor activity; actives raise or lower the signal
# How it was run: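 HepG2, transient MRTU transfection (cis promoters, endogenous TFs); 24 h dosing; TriZol RNA → oligo(dT) RT → PCR → 6-FAM primer extension → HpaI cut → CE. Bidirectional fit vs DMSO.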
# [10] = ATG_NF_kB_CIS: Attagene CIS-FACTORIAL HepG2 Assay for human Nuclear Factor Kappa B (NF-kB) (AID 2282991); settings: HepG2 Attagene cis-factorial NF-kB reporter mRNA; actives raise or lower the signal
# How it was run: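 Endogenous transcription factor activity in HepG2 was captured via cis-regulated reporter constructs; after 24 h dosing, reporter mRNA was reverse-transcribed, amplified, fluorescently labelled and sized by capillary electrophoresis, with activity fitted bidirectionally relative to DMSO.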
# [11] = ATG_NRF2_ARE_CIS: Attagene CIS-FACTORIAL HepG2 Assay for human Nuclear Factor Erythroid 2 Related Factor 2 (NFR2) response to Antioxidant Response Elements (ARE) (AID 2282992); settings: HepG2 Attagene ARE/NRF2 reporter, transcription factor activity; actives raise or lower the signal;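 as to AC50: reporter mRNA level measured by RT-PCR and capillary electrophoresis fluorescence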
# How it was run: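 Endogenous transcription factor activity in human liver HepG2 cells is tracked via a cis-element-driven reporter within a multiplexed set. mRNA induction is read by RT-PCR and capillary electrophoresis after 24 h, with DMSO as baseline.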
# [12] = ATG_Oct_MLP_CIS: Attagene CIS-FACTORIAL HepG2 Assay for human Octamer-Binding Transcription Factor (Oct) (AID 2282993); settings: HepG2 Attagene cis-factorial Oct reporter, mRNA; actives raise or lower the signal
# How it was run: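 HepG2 cells transiently transfected with cis-promoter-driven multiplexed reporter transcription units, dosed for 24 h. Reporter mRNA quantified by RT-PCR, fluorescent labelling, HpaI digestion and capillary electrophoresis; bidirectional fits versus DMSO baseline.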
# [13] = molecular target: Cellular tumor antigen p53 (Homo sapiens) (UniProt P04637); assay: ATG_p53_CIS: Attagene CIS-FACTORIAL HepG2 Assay for human p53 Transcription Factor (AID 2282994); settings: HepG2 p53 cis-element reporter, Attagene mRNA; actives raise or lower the signal
# How it was run: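 Steps: transfect HepG2 with multiplexed cis reporter constructs; dose chemicals 24 h; extract RNA, reverse-transcribe, PCR-amplify reporter sequences; FAM-label, HpaI-digest, resolve fragments by CE. Activity fitted both directions relative to DMSO.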
# [14] = molecular target: Bile acid receptor (Homo sapiens) (UniProt Q96RI1); assay: ATG_FXR_TRANS: Attagene TRANS-FACTORIAL HepG2 Assay for Farnesoid X Receptor (FXR) (AID 2282979; active = hit-call score of the fitted dose curve at least 0.9, where 1 is the maximum;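 also: hits raise reporter mRNA above DMSO so AC50 marks FXR activation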); settings: HepG2 Attagene TRANS FXR-GAL4 reporter transcription
# How it was run: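 HepG2 cells transiently transfected with reporter constructs in which a chimeric FXR-GAL4 protein drives a GAL4-UAS reporter; 24 h compound exposure. Reporter mRNA measured by RT-PCR, FAM labelling, HpaI digestion and capillary electrophoresis; gain-of-signal versus DMSO.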
# [15] = BSK_3C_TissueFactor: BioMAP Diversity Plus: 3C Assay for Tissue Factor Biomarker Activity (AID 2282997); settings: BioMAP 3C HUVEC, tissue factor biomarker readout; actives raise or lower the signal
# How it was run: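 Readout: Tissue Factor ELISA. Cells: human primary umbilical vein endothelium. Time: 24 h after dosing. Analysis: bidirectional fit, DMSO baseline.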
# [16] = BSK_3C_uPAR: BioMAP Diversity Plus: 3C Assay for Urokinase-type plasminogen activator receptor (uPAR) Biomarker Activity (AID 2282998); settings: BioMAP 3C HUVEC, uPAR biomarker ELISA; actives raise or lower the signal
# How it was run: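 Human umbilical vein endothelial primary cells were exposed to test chemical for 24 h. Cell-surface uPAR was then quantified by ELISA, and responses were fitted bidirectionally against DMSO as negative control and baseline.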
# [17] = BSK_3C_VCAM1: BioMAP Diversity Plus: 3C Assay for Vascular cell adhesion molecule 1 (VCAM1) Biomarker Activity (AID 2282999); settings: BioMAP 3C HUVEC, VCAM1 ELISA, cytokine-stimulated; actives raise or lower the signal
# How it was run: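 Activity fitted in both directions relative to DMSO, with ELISA measurement of the surface marker on primary HUVEC (3C) at 24 h post-treatment; parallel SRB staining (0.1% SRB, TCA-fixed, 560 nm) flagged overt cytotoxicity.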
# [18] = molecular target: Hepatocyte nuclear factor 4-alpha (Homo sapiens) (UniProt P41235); assay: ATG_HNF4a_TRANS: Attagene TRANS-FACTORIAL HepG2 Assay for human Hepatocyte Nuclear Factor 4 alpha (HNF4a) (AID 2282982; active = hit-call score of the fitted dose curve at least 0.9, where 1 is the maximum); settings: HepG2 HNF4a transactivation reporter, mRNA readout
# How it was run: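 Multiplexed reporter assay: transfected HepG2, 24 h exposure, total RNA → oligo(dT) RT → PCR → 6-FAM extension → HpaI digest → CE fluorescence. DMSO = negative control.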
# Chain of Bile acid receptor (Homo sapiens) (Q96RI1 whole entry, looked up, the tested form may be a part): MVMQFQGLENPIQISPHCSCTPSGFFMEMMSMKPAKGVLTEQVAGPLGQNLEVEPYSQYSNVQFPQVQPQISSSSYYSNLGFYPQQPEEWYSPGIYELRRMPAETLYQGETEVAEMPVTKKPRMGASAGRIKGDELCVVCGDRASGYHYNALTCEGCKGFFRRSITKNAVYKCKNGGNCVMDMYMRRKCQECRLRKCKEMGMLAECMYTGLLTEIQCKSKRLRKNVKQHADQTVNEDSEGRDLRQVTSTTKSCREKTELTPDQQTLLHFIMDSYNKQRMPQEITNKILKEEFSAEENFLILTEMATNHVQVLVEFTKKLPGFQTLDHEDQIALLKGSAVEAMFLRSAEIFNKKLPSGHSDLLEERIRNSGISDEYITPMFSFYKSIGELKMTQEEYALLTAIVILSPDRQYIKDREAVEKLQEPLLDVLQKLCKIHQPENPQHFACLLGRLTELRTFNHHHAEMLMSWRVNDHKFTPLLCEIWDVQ
# Chain of Myc proto-oncogene protein (Homo sapiens) (P01106 whole entry, looked up): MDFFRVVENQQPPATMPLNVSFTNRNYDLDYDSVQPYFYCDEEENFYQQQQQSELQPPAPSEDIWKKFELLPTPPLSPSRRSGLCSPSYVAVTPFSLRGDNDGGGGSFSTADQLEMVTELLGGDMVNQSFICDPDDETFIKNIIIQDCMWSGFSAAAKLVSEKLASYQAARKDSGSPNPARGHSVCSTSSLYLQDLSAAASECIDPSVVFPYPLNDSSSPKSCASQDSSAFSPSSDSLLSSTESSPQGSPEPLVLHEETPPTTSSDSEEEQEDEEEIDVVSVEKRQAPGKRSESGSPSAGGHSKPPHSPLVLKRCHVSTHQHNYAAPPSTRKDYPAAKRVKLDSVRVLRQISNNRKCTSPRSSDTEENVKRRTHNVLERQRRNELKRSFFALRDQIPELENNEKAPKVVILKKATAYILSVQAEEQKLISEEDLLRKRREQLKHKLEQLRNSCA
# Chain of Transcriptional activator Myb (Homo sapiens) (P10242 whole entry, looked up): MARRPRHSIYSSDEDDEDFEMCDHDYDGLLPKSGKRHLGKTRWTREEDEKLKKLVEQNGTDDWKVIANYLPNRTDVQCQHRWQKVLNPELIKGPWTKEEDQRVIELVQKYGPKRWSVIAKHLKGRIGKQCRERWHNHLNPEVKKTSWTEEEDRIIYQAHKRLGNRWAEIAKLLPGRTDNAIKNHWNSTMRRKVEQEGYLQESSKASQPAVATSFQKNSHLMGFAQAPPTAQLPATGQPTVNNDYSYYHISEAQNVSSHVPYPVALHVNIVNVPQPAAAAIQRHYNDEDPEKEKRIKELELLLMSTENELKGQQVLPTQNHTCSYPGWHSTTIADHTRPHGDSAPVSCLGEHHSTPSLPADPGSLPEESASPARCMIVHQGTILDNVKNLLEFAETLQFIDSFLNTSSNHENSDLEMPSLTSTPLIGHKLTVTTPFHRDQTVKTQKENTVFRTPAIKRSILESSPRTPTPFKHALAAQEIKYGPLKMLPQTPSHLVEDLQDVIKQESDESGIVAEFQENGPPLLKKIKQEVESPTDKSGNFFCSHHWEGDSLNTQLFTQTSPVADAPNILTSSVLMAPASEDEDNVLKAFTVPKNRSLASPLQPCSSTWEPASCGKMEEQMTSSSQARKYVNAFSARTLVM
# Chain of Cellular tumor antigen p53 (Homo sapiens) (P04637 whole entry, looked up, the tested form may be a part): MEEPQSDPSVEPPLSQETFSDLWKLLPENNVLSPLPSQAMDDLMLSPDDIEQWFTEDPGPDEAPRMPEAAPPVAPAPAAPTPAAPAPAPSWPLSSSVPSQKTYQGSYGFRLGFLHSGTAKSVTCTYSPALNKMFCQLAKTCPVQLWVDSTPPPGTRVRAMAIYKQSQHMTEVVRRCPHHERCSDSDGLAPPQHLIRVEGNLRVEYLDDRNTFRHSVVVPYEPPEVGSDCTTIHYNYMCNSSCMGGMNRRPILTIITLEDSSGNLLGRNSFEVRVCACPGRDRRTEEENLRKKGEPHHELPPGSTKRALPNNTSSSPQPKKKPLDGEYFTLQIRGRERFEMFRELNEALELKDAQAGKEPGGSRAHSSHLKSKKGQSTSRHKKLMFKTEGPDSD
# Chain of Glucocorticoid receptor (Homo sapiens) (P04150 whole entry, looked up, the tested form may be a part): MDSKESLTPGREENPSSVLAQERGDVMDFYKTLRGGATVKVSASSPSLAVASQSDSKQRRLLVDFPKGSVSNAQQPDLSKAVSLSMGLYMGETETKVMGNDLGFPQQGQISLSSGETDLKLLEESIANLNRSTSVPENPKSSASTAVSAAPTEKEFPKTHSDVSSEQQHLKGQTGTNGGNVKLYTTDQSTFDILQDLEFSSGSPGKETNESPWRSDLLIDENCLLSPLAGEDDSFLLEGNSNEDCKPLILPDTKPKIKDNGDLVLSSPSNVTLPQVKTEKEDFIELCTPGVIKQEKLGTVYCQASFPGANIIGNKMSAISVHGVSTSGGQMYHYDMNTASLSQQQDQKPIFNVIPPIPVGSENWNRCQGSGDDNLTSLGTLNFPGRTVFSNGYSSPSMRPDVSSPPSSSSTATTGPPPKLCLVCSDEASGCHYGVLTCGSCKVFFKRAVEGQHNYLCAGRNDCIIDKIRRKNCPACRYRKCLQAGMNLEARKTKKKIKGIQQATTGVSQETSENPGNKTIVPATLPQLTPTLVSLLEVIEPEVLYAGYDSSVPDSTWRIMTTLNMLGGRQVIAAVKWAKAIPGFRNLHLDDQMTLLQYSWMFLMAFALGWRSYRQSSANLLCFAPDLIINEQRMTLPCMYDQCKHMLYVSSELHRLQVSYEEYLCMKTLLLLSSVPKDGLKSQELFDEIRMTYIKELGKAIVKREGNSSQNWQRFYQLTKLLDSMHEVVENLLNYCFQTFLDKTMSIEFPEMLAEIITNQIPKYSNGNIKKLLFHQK
# Chain of Nuclear respiratory factor 1 (Homo sapiens) (Q16656 whole entry, looked up, the tested form may be a part): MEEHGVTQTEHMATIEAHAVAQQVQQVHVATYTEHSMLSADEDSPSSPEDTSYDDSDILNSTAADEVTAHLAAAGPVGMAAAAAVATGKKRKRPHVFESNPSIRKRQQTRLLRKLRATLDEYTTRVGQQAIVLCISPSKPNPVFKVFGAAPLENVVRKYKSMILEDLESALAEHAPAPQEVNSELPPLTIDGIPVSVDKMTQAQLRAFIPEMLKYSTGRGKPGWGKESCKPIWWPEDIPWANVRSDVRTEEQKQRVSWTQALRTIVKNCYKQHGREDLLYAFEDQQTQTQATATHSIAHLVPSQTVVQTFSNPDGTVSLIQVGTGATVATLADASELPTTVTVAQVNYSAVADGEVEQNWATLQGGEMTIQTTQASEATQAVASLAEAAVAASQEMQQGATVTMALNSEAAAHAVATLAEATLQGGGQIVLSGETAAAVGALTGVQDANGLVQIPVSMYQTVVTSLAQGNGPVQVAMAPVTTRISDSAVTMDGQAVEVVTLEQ
# Chain of Nuclear receptor subfamily 4 group A member 2 (Homo sapiens) (P43354 whole entry, looked up, the tested form may be a part): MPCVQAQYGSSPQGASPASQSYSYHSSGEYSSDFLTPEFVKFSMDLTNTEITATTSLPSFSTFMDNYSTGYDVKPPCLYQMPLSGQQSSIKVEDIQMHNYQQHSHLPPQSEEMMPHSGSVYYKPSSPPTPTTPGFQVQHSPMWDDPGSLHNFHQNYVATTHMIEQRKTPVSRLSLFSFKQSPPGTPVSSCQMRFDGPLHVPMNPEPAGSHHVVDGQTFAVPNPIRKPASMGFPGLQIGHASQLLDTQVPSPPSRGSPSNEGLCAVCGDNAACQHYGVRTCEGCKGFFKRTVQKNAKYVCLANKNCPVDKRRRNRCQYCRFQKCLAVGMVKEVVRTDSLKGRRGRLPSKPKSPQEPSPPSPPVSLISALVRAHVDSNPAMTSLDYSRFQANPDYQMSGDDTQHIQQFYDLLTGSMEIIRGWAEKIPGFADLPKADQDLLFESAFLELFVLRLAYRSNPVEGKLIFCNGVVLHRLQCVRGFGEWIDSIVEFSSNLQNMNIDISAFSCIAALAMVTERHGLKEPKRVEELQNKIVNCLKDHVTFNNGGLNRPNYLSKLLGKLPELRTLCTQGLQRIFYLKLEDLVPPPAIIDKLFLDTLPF
# Chain of Hepatocyte nuclear factor 4-alpha (Homo sapiens) (P41235 whole entry, looked up): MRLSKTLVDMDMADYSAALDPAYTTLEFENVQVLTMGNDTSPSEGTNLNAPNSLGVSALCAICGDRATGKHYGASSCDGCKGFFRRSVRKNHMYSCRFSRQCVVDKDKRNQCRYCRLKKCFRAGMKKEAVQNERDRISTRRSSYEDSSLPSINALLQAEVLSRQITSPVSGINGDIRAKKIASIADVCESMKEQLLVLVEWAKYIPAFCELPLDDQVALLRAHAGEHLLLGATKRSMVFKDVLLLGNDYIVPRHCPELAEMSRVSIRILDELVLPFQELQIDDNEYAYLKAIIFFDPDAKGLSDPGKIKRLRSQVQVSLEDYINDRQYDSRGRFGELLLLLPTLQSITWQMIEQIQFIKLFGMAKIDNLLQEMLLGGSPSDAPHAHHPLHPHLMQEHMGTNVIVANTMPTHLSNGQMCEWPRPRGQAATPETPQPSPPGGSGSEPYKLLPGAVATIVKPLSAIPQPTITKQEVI
# Chain of Oxysterols receptor LXR-beta (Homo sapiens) (P55055 whole entry, looked up, the tested form may be a part): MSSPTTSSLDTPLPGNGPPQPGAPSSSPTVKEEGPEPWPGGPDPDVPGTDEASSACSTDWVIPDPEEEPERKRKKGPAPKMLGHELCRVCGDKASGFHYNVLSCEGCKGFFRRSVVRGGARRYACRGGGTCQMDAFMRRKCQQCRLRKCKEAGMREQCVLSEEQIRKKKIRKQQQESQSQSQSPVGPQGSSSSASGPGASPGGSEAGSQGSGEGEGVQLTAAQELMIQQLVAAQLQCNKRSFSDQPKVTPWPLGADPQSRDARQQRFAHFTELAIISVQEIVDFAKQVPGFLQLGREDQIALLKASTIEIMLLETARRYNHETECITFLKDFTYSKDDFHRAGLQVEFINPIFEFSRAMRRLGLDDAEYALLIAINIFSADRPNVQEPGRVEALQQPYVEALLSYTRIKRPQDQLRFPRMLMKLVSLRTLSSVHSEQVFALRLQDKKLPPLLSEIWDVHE
smiles,measurement,setting,value
CCCCCCCCn1sc(Cl)c(Cl)c1=O,outcome,[1],inactive
same,outcome,[2],inactive
same,outcome,[3],inactive
same,outcome,[4],inactive
same,outcome,[5],inactive
same,AC50,[6],20.4 µM (active)
same,outcome,[7],inactive
same,outcome,[8],inactive
same,outcome,[9],inactive
same,outcome,[10],inactive
same,AC50,[11],6.58 µM (active)
same,outcome,[12],inactive
same,AC50,[13],11.1 µM (active)
C=CC(=O)OCCC(F)(F)C(F)(F)C(F)(F)C(F)(F)F,outcome,[1],inactive
same,outcome,[14],inactive
same,outcome,[3],inactive
same,outcome,[4],inactive
same,outcome,[5],inactive
same,outcome,[6],inactive
same,outcome,[7],inactive
same,outcome,[8],inactive
same,outcome,[10],inactive
same,AC50,[11],98.8 µM (active)
same,outcome,[12],inactive
same,outcome,[13],inactive
same,AC50,[15],22.2 µM (active) and 26.3 µM (active)
same,outcome,[16],inactive
same,AC50,[17],16.6 µM (active) and 15.6 µM (active)
CC(=O)c1ccccc1N,outcome,[1],inactive
same,outcome,[18],inactive
same,outcome,[3],inactive
same,outcome,[6],inactive
same,outcome,[7],inactive
same,outcome,[8],inactive
same,outcome,[9],inactive
same,outcome,[10],inactive
same,outcome,[12],inactive
same,outcome,[13],inactive
CCN=C1C=CC(=C(c2ccc(N(CC)CC)cc2)c2ccc(N(CC)CC)cc2)c2ccccc21,outcome,[1],inactive
same,outcome,[14],inactive
same,outcome,[18],inactive
same,outcome,[6],inactive
same,AC50,[7],1.04 µM (active)
same,outcome,[8],inactive
same,outcome,[9],inactive
same,outcome,[10],inactive
same,AC50,[12],0.566 µM (active)
same,AC50,[13],0.917 µM (active)
same,AC50,[15],1.96 µM (active) and 1.79 µM (active)
same,AC50,[16],3.95 µM (active) and 1.39 µM (active)
same,AC50,[17],2.64 µM (active) and 2.81 µM (active)
CCCCC(CC)COC(=O)c1ccc(N(C)C)cc1 (configuration not stated),outcome,[1],inactive
same,outcome,[14],inactive
same,outcome,[18],inactive
same,outcome,[3],inactive
same,outcome,[4],inactive
same,outcome,[5],inactive
same,outcome,[6],inactive
same,outcome,[7],inactive
same,outcome,[8],inactive
same,outcome,[9],inactive
same,outcome,[10],inactive
same,outcome,[12],inactive
same,outcome,[13],inactive
Nc1cc([N+](=O)[O-])cc(Cl)c1O,outcome,[1],inactive
same,outcome,[3],inactive
same,outcome,[4],inactive
same,outcome,[6],inactive
same,outcome,[7],inactive
same,outcome,[8],inactive
same,outcome,[9],inactive
same,outcome,[10],inactive
same,outcome,[11],inactive
same,outcome,[12],inactive
same,outcome,[13],inactive
same,outcome,[15],inactive
same,outcome,[16],inactive
same,outcome,[17],inactive
CCN=c1cc2oc3cc(NCC)c(C)cc3c(-c3ccccc3C(=O)OCC)c-2cc1C,outcome,[1],inactive
same,outcome,[14],inactive
same,outcome,[3],inactive
same,outcome,[4],inactive
same,outcome,[6],inactive
same,outcome,[7],inactive
same,AC50,[8],17.5 µM (active)
same,outcome,[9],inactive
same,outcome,[10],inactive
same,AC50,[11],0.132 µM (active)
same,AC50,[12],7.4 µM (active)
same,AC50,[13],1.56 µM (active)
O=c1cccc[nH]1,outcome,[1],inactive
same,outcome,[2],inactive
same,outcome,[18],inactive
same,outcome,[3],inactive
same,outcome,[4],inactive
same,outcome,[5],inactive
same,outcome,[6],inactive
same,outcome,[7],inactive
same,outcome,[8],inactive
same,outcome,[9],inactive
same,outcome,[10],inactive
same,outcome,[11],inactive
same,outcome,[12],inactive
same,outcome,[13],inactive
COc1ccccc1C=O,outcome,[1],inactive
same,outcome,[14],inactive
same,outcome,[2],inactive
same,outcome,[4],inactive
same,outcome,[5],inactive
same,outcome,[6],inactive
same,outcome,[7],inactive
same,outcome,[8],inactive
same,outcome,[9],inactive
same,outcome,[10],inactive
same,outcome,[12],inactive
same,outcome,[13],inactive
CCCCCC/C=C/CCCCCCCC(=O)O,outcome,[1],inactive
same,outcome,[14],inactive
same,outcome,[3],inactive
same,outcome,[4],inactive
same,AC50,[5],67.1 µM (active)
same,outcome,[6],inactive
same,outcome,[7],inactive
same,outcome,[8],inactive
same,outcome,[9],inactive
same,outcome,[10],inactive
same,outcome,[12],inactive
same,outcome,[13],inactive
CCCCCCCCCc1ccc(OCCO)cc1,outcome,[1],inactive
same,outcome,[14],inactive
same,outcome,[3],inactive
same,AC50,[6],17.6 µM (active)
same,outcome,[7],inactive
same,outcome,[8],inactive
same,outcome,[9],inactive
same,outcome,[10],inactive
same,AC50,[11],5.92 µM (active)
same,outcome,[12],inactive
same,outcome,[13],inactive
O=S(=O)(O)CCC(F)(F)C(F)(F)C(F)(F)C(F)(F)F,outcome,[1],inactive
same,outcome,[2],inactive
same,outcome,[3],inactive
same,outcome,[6],inactive
same,outcome,[7],inactive
same,outcome,[8],inactive
same,outcome,[9],inactive
same,outcome,[10],inactive
same,outcome,[12],inactive
same,outcome,[13],inactive
same,outcome,[15],inactive
same,outcome,[16],inactive
same,outcome,[17],inactive
